Data from ChEMBL document CHEMBL4513216, “Probing the Open Global Health Chemical Diversity Library for Multistage-Active Starting Points for Next-Generation Antimalarials” (ACS Infect Dis, 2020).
In all, about 65,000 compounds went through this assay and about 2,100 (3.2%) showed an effect of 50% or more. The median lay at about -52%. What follows is part of a selection rich in strong results, with near analogues and random picks from the rest.

Tested on: Plasmodium falciparum
Assay: Screen against P. falciparum Asexual Blood Stage (ABS), at 5uM
Format: functional, Dd2
Conditions: tested at 5 uM

SMILES	INHIBITION [%]
CC(CNC(=O)c1ccc(Cl)cc1F)N1CCCC1 (stereo unspecified)	-2.96
CCc1noc(C2CCCCN2C(=O)c2cccs2)n1 (stereo unspecified)	-105
O=C1N(CCO)CCCC12CCN(Cc1nnc(C3CC3)o1)C2 (stereo unspecified)	-77.7
CCc1cc(NCCc2cccnc2)n2nc(C)c(C)c2n1	-108.7
CN(C)CCN1CCCC12CCCN(Cc1ccco1)C2 (stereo unspecified)	-71.8
Cc1ncc(CN2CCc3nc4cc(C(C)(C)C)nn4c(O)c3C2)n1C	-104
c1cc(NCc2ccncc2)nc(C2CCCNC2)c1 (stereo unspecified)	-2.22
CN(C)CC1(O)CCN(S(=O)(=O)c2cccc(F)c2)C1 (stereo unspecified)	66.7
COCCN(C/C=C/c1ccccc1)Cc1ccccn1	23.1
CC(O)CN1CCC(CNCc2ccccc2Cl)CC1 (stereo unspecified)	44.5
CC(=O)Nc1nc(C(=O)N2CCCC(n3nc(C)nc3C)C2)cs1 (stereo unspecified)	-113
O=C(N[C@@H]1CNCCC[C@H]1O)c1ccc(OCCN2CCCC2)cc1	-65.9
Cc1nnc(N2C[C@@H](OCCCn3cccn3)[C@H]3OCCC[C@H]32)s1	-31.4
O=S(=O)(c1cccs1)N1Cc2nc(CN3CCCC3)oc2C1	-84.5
Cc1nc(CN2CCCC(c3cc(C(F)(F)F)[nH]n3)C2)cs1 (stereo unspecified)	-50.2
N#Cc1ccc(C(=O)N2CCC(c3ncc[nH]3)CC2)cn1	-111
Nc1nc2cn(C3CCCC3)c(=O)c-2c[nH]1	69.9
N#Cc1ccc(F)c(CNC(=O)NC(CO)Cc2ccccc2)c1 (stereo unspecified)	-90.6
COCCN(C)C[C@@H]1CN(C(=O)c2ccc(=O)n(C)c2)C[C@@H]1CO	-237
CC(=O)Nc1ccc(CN2CCCC(c3cc4ncccc4[nH]3)C2)cc1 (stereo unspecified)	42.3
CCn1nnc2c1C(COCCN(C)C)CN(Cc1ccco1)C2 (stereo unspecified)	-67.6
c1coc(CN2CC[C@H]3O[C@@H](COCC4CC4)CC[C@H]32)c1	-93.2
Cc1cc2cc(CNC3CCN(CC(=O)N(C)C)CC3)oc2cc1C	-159
CCc1nnc(CN2CCC(N3CCN(CC)C3=O)CC2)o1	-39.7

SMILES	INHIBITION [%]
COc1ccc(OCCN(C)c2cc(C)nc(N)n2)cc1	63.7
O=C(O)c1ccccc1-n1cnc(CN2CCc3ccccc32)c1	-68.5
O=C(c1c(F)cc(Br)cc1F)N1CCc2cnccc21	-110
CCN(CC)c1ccc(NS(=O)(=O)c2cccnc2)cn1	59.3
COCCCN1CCN([C@@H]2c3ccccc3C3(CCNCC3)[C@H]2O)CC1	-68.7
Cc1csc(NC(=O)c2cnc(C3CCCN(C)C3)cn2)n1 (stereo unspecified)	-212
CCN1CC2(CNCCN(C(=O)Nc3ccccc3)C2)CC1=O (stereo unspecified)	53.7
Cc1ccc(-c2nnc(CN3CCCC(Cn4cncn4)C3)o2)cc1 (stereo unspecified)	-182
Cc1[nH]/c(=N\C(=O)c2csc(NC3CCCC3)n2)sc1C	50
COCCO[C@@H]1CCN(Cc2csc(C)n2)[C@H]1Cc1ccccc1	65.8
COc1ccc(NC2CCc3c2[nH]c(=O)n(C2CCCCC2)c3=O)cc1 (stereo unspecified)	-98.2
Cc1nc(CN2CCCC(N(C)CCc3ccncc3)C2)no1 (stereo unspecified)	-138
O=C(c1n[nH]c(=O)c2ccccc12)N1CCC(O)(CN2CCOCC2)C1 (stereo unspecified)	-74.2
CCNC(=O)[C@@H]1C[C@H](N)CN1Cc1ccc(Sc2ccc(C)cc2)o1	64.6
CC(C)N(C)Cc1cncc2c1CCN(C(=O)c1ccccc1F)C2	-44.1
CCN(Cc1cccc(Cl)c1)Cc1ncc(C(C)(C)C)o1	-14.1
CN(C)C(CNCc1nc(-c2ccsc2)no1)c1ccsc1 (stereo unspecified)	55.4
CS(=O)(=O)NC[C@]12COC[C@H]1CN(CCc1ccccc1)C2	-29.9
Cc1nn(C)c2nc(N(CCN(C)C)C3CCCC3)sc12	-9.31
O=C(C1CCC1)N1C[C@@H]2CN(Cc3ccncc3)C(=O)[C@@H]2C1	-74.3
COc1cccc(CC2CCCN2CCCO)c1 (stereo unspecified)	-8.85
Cc1cc(-c2cnc(N3CCC(O)CC3)nc2C(C)C)on1	13.7
COc1ccc(F)cc1S(=O)(=O)NCC(c1cccn1C)N(C)C (stereo unspecified)	-7.7
COC1(CNC(=O)NCCOc2ccccc2)CCSC1 (stereo unspecified)	-45.4

SMILES	INHIBITION [%]
CCOC1(C)C(=O)c2ccccc2N1Nc1ccccc1C(=O)CC (stereo unspecified)	-50.6
Cc1cc(NC(=O)CN2CCCC2c2noc(C)n2)n(C(C)(C)C)n1 (stereo unspecified)	-108
Cc1cc(N2CCCC(N(C)C)C2)n2nccc2n1 (stereo unspecified)	-65.1
CN1CC(=O)N(c2ccccc2)Cc2c(NC3CC3)ncnc21	-97.2
COCCN1CCCC(c2nccnc2-c2cccc(Cl)c2)C1 (stereo unspecified)	62.9
CS(=O)(=O)Nc1ccn(Cc2ccc(Cl)cc2)n1	-58.2
C/C(NC(=O)c1ccco1)=C1/C(=O)C[C@@H]2[C@H]1C2(C)C	-86.3
Cc1nn(-c2ccccc2)c(C)c1-c1ccnc(N2CCCNCC2)n1	66.9
Cc1nc(C)n(CC2CCCN2CC(=O)Nc2c(C)n[nH]c2C)n1 (stereo unspecified)	35
CCNC(=O)[C@@H]1C[C@@H](N)CN1Cc1ccc(Sc2ccc(C)cc2)o1	63.9
Cc1nnc(N2CC[C@H](OCC3CC3)[C@@H](Cc3ccccc3)C2)s1	-3.27
O=C(C[C@@H]1COC[C@H]2CN(Cc3ccncc3)C[C@@H]12)N1CCOCC1	-108
COCC1Cn2nnc(-c3cnn(C)c3)c2CN1Cc1cccs1 (stereo unspecified)	59.2
Cc1cc(C(=O)N[C@H]2CN(CCC(N)=O)C[C@@H]2C2CC2)sc1C	-43.8
CN(C)c1cc(C(=O)N2CCCCCC2)ccn1	-8.55
Cc1ccc(CC(=O)N2CCOCC2c2c(C)n[nH]c2C)cc1 (stereo unspecified)	-37.5
CN(C)[C@H]1CCCCN(Cc2ccccc2Cn2cccn2)C1	51
Cc1cc(C)nc(Nc2cc(C)nc(C3CCN(C(=O)CO)C3)n2)n1 (stereo unspecified)	-74.1
Cn1cc(CN2CCc3nc(-c4ccccn4)nc(O)c3C2)cn1	-3.83
CCC(CNC1CCN(C(C)=O)CC1)Oc1ccccc1Cl (stereo unspecified)	48.8
Cc1cc(CN2C[C@@H]3CC[C@H]2CN(C2Cc4ccccc4C2)C3)on1	62.7
Cc1ccc(CN(CCN(C)C)Cc2nc3ccccc3[nH]2)s1	61.2
CCOCC(O)CN1CCN(C(=O)C2CCCCC2)CC1 (stereo unspecified)	-108
